# Test results reported in PubChem BioAssay (NCATS).
# A number with no mark means an inactive call. Results filed as inconclusive are left out. Activity calls are given as the source filed them. Unless noted, calls come from the whole dose curve; as a rule, active = well fitted activation curve with a large enough effect in the main read-out, with a control signal flat (not every such curve was filed as active); inconclusive = small, poorly fitted or top-dose-only effect, or effect the other way, or a change in a side signal; inactive = flat fitted curve, though single readings scatter.
# Molecular target: 3',5'-cyclic-AMP phosphodiesterase 4B (Homo sapiens) (UniProt Q07343)
# Sequence (Q07343 whole entry, looked up): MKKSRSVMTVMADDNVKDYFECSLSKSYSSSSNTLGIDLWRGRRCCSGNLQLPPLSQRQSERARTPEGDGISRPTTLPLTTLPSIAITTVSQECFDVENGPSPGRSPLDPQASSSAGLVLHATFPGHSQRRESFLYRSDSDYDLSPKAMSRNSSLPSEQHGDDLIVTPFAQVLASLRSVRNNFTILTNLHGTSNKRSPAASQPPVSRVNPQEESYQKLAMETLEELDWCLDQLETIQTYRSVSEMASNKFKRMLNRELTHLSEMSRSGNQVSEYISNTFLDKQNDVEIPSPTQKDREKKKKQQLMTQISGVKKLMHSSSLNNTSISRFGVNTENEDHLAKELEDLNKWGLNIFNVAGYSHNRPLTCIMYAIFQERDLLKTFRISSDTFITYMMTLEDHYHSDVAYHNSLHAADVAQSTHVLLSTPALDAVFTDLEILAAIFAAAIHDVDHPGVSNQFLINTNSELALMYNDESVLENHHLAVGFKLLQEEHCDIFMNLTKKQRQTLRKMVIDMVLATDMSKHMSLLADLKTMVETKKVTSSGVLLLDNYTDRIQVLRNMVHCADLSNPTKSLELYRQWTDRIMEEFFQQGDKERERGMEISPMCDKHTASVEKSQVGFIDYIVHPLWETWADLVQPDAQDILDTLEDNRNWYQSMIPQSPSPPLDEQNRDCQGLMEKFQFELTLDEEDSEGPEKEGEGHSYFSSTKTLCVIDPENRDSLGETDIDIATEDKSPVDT
# Test: qHTS Assay for Inhibitors of PDE-IV (AID 607); note: % of control where 0% means no effect
# Details: HEK293 ACTOne CNG channel cells, membrane potential fluorescence; series mostly up to 22.9 µM; activation (PDE inhibition): at the top concentration
# In short: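 Cell-based read-out of cAMP via a modified cyclic nucleotide-gated channel and membrane potential dye (535/590 nm) in HEK293 cells expressing PDE4 endogenously. Compounds tested up to 22.9 uM final; 100 uM RO 20-1724 reference.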
SMILES,activation (PDE inhibition) [%],outcome
N=C(N)SCCc1ccc(CCSC(=N)N)cc1,0.767,
C[N+]1(C)CCC(OC(=O)C(c2ccccc2)c2ccccc2)CC1,,inactive
CC(=O)SCC[N+](C)(C)C,-7.75,
CN(C)c1nc(N)c(C(=O)N=C(N)N)nc1Cl,-11.9,
O=C(Nc1cccc(C(=O)Nc2ccc(S(=O)(=O)O)c3cc(S(=O)(=O)O)cc(S(=O)(=O)O)c23)c1)Nc1cccc(C(=O)Nc2ccc(S(=O)(=O)O)c3cc(S(=O)(=O)O)cc(S(=O)(=O)O)c23)c1,,inactive
CCCN(CC1CC1)c1nc(C)nc(Nc2c(Cl)cc(Cl)cc2Cl)c1Cl,-3.79,
NCCSSCCN,,inactive
Cc1cc(NC(=O)Nc2ccc3c(ccn3C)c2)sn1,,inactive
NCCNC(=O)c1ncsc1-c1cccc(F)c1,-22.3,
COc1cc(OC)c(/C=C2/C(=O)Nc3ccccc32)c(OC)c1,34.5,
COC1=C(OC)C(=O)c2ccccc2C1=O,22.2,
CN1CCc2cc(NC(=O)Nc3cccnc3)ccc21,-8.01,
COc1cccc(C(=O)NCCN2CCN(c3ccc(Cl)cc3)CC2)c1,18.1,
Cn1c(=O)c2[nH]c(-c3ccccc3)nc2n(C)c1=O,15.7,
C[N+](C)(CCCCCC[N+](C)(C)CCCN1C(=O)c2cccc3cccc(c23)C1=O)CCCN1C(=O)c2cccc3cccc(c23)C1=O,-3.06,
CCCCCCCC/C=C\CCCCCCCC(=O)NCCO,-7.96,
Cc1nc2sccn2c(=O)c1CCN1CCC(=C(c2ccccc2)c2ccc(F)cc2)CC1,-24,
CC(C)Cc1ccc([C@H](C)C(=O)O)cc1,,inactive
CN1[C@@H]2CC[C@H]1CC(OC(c1ccccc1)c1ccccc1)C2 (some centres not stated),,inactive
N=c1ccn2c(n1)O[C@H]1[C@H](O)[C@@H](CO)O[C@H]12,27.2,
COc1cc2c(CCNC(C)=O)c[nH]c2cc1Cl,,inactive
COc1ccccc1N1CCN(CCN(C(=O)c2ccc(I)cc2)c2ccccn2)CC1,-27.9,
NC[C@@H]1O[C@H](C23CC4CC(CC(C4)C2)C3)Cc2c1ccc(O)c2O,,inactive
Ic1ccc(N2CCN(Cc3c[nH]c4ncccc34)CC2)cc1,19.5,
O=C(O)CC[C@@H](C(=O)O)N1C(=O)c2ccccc2C1=O,,inactive
N#C/C(=C\c1ccc(O)c(O)c1)C(=O)c1ccc(O)c(O)c1,-17.2,
COc1ccccc1CNCCCCCCNCCCCCCCCNCCCCCCNCc1ccccc1OC,-3.42,
O=c1[nH]c2cc(Cl)c(Cl)cc2[nH]c1=O,1.91,
NC(N)=NC(=O)c1nc(Cl)c(N2CCCCCC2)nc1N,17,
CC(C)(C=O)Cc1cc(C(C)(C)C)c(O)c(C(C)(C)C)c1,17.8,

# Molecular target: Guanine nucleotide-binding protein G(i) subunit alpha-1 (Homo sapiens) (UniProt P63096)
# Sequence (P63096 whole entry, looked up): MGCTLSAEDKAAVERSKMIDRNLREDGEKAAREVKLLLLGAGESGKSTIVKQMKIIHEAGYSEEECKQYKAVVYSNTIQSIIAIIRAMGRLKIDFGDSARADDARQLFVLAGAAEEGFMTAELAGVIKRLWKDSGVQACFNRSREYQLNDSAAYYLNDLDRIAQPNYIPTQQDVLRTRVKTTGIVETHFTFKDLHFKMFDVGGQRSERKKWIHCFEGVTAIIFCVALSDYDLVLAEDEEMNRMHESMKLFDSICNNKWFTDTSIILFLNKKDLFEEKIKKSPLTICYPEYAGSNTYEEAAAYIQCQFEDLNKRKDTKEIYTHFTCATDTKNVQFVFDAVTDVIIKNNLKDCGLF
# Test: qHTS Assay for Inhibitors of RGS12 GoLoco Motif Activity (Green Fluorophore) (AID 879; active = well fitted curve in the direction sought with a large enough effect;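 note: 0% = labeled peptide with Gαi1 and full inhibition = labeled peptide alone without protein; negative values mean loss of peptide binding seen as reduced polarization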)
# Details: Galphai1/FITC-RGS12 GoLoco peptide, fluorescence polarization; series mostly up to 57.1 µM; activity, negative = inhibition: at the top concentration
# In short: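 Fluorescence polarization assay: 50 nM Gαi1 with 10 nM FITC-labeled RGS12 GoLoco peptide in 10 mM Tris pH 7.5, 150 mM NaCl, 0.1 mM GDP, 0.05% NP40, 10 min at room temperature with compound.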
row,SMILES,"activity, negative = inhibition [%]"
1,N=C(N)SCCc1ccc(CCSC(=N)N)cc1,-8.02
2,C[N+]1(C)CCC(OC(=O)C(c2ccccc2)c2ccccc2)CC1,-17.8
3,CC(=O)SCC[N+](C)(C)C,-11.8
4,CN(C)c1nc(N)c(C(=O)N=C(N)N)nc1Cl,-8.35
5,O=C(Nc1cccc(C(=O)Nc2ccc(S(=O)(=O)O)c3cc(S(=O)(=O)O)cc(S(=O)(=O)O)c23)c1)Nc1cccc(C(=O)Nc2ccc(S(=O)(=O)O)c3cc(S(=O)(=O)O)cc(S(=O)(=O)O)c23)c1,-15.6
6,CCCN(CC1CC1)c1nc(C)nc(Nc2c(Cl)cc(Cl)cc2Cl)c1Cl,-5.79
7,NCCSSCCN,-13.5
8,Cc1cc(NC(=O)Nc2ccc3c(ccn3C)c2)sn1,-18.6
9,NCCNC(=O)c1ncsc1-c1cccc(F)c1,-8.57
10,COc1cc(OC)c(/C=C2/C(=O)Nc3ccccc32)c(OC)c1,9.26
11,COC1=C(OC)C(=O)c2ccccc2C1=O,-3.82
12,CN1CCc2cc(NC(=O)Nc3cccnc3)ccc21,-8.19
13,COc1cccc(C(=O)NCCN2CCN(c3ccc(Cl)cc3)CC2)c1,-13.1
14,Cn1c(=O)c2[nH]c(-c3ccccc3)nc2n(C)c1=O,-8.43
15,C[N+](C)(CCCCCC[N+](C)(C)CCCN1C(=O)c2cccc3cccc(c23)C1=O)CCCN1C(=O)c2cccc3cccc(c23)C1=O,3.15
16,CCCCCCCC/C=C\CCCCCCCC(=O)NCCO,6.45
17,CC(C)Cc1ccc([C@H](C)C(=O)O)cc1,-11.1
18,CN1[C@@H]2CC[C@H]1CC(OC(c1ccccc1)c1ccccc1)C2 (some centres not stated),-15
19,COc1cc2c(CCNC(C)=O)c[nH]c2cc1Cl,-11.8
20,NC[C@@H]1O[C@H](C23CC4CC(CC(C4)C2)C3)Cc2c1ccc(O)c2O,2.86
21,Ic1ccc(N2CCN(Cc3c[nH]c4ncccc34)CC2)cc1,13.4
22,O=C(O)CC[C@@H](C(=O)O)N1C(=O)c2ccccc2C1=O,-18.3
23,N#C/C(=C\c1ccc(O)c(O)c1)C(=O)c1ccc(O)c(O)c1,90.8
24,COc1ccccc1CNCCCCCCNCCCCCCCCNCCCCCCNCc1ccccc1OC,12.6
25,O=c1[nH]c2cc(Cl)c(Cl)cc2[nH]c1=O,-12.3
26,NC(N)=NC(=O)c1nc(Cl)c(N2CCCCCC2)nc1N,9.74
27,CC(C)(C=O)Cc1cc(C(C)(C)C)c(O)c(C(C)(C)C)c1,-2.15
